This note sets out measurements from PubChem BioAssay (NCATS).

Molecules are shown by their SMILES. Values joined by “and” are separate entries in the source; they are usually repeats but may differ in a detail not shown here. Equal values may be shown once. Inconclusive results are not listed. Some structures have more than one record in an assay (separate samples or runs), and their calls can disagree. Active and inactive are the calls of the source. Calls come from the whole dose curve; as a rule, active = well fitted inhibition curve with a large enough effect in the signal ratio, with a control signal flat (not every such curve was filed as active); inconclusive = small, poorly fitted or top-dose-only effect, or effect the other way, or a change in a side signal; inactive = no such curve, though single readings can be large or run the other way; the % refers to the signal ratio.

The target in this assay is Retinoic acid receptor RXR-alpha (Homo sapiens) (UniProt P19793). The assay can be described thus: qHTS assay for small molecule antagonists of retinoid X receptor alpha signaling (AID 588546). Conditions: HEK293T RXRa-UAS-bla, beta-lactamase ratio, antagonist mode. The source says: NIH Chemical Genomics Center [NCGC] U.S. Environmental Protection Agency [EPA] National Institutes of Environmental Health Sciences [NIEHS] National Toxicology Program [NTP] NCGC Assay Overview The Retinoid X receptor (RXR), a nuclear hormone receptor is expressed in liver, spleen, placenta, epidermis, central nervous system. These receptors are able to form homo and heterodimers with other nuclear receptors and due to this heterodimerizing ability, RXR functions as master regulators producing diverse physiological effects. Three subtypes of RXR exist; alpha, beta and gamma. Retinoid X receptor alpha (RXR-alpha) has potential roles in metabolic signaling pathways, skin alopecia, dermal cysts, cardiac development, insulin sensitization etc. Therefore screening environmental chemicals on RXR-alpha signaling can be used for the studies focused on such therapeutic applications.
Sequence of Retinoic acid receptor RXR-alpha (Homo sapiens) (P19793 whole entry, looked up): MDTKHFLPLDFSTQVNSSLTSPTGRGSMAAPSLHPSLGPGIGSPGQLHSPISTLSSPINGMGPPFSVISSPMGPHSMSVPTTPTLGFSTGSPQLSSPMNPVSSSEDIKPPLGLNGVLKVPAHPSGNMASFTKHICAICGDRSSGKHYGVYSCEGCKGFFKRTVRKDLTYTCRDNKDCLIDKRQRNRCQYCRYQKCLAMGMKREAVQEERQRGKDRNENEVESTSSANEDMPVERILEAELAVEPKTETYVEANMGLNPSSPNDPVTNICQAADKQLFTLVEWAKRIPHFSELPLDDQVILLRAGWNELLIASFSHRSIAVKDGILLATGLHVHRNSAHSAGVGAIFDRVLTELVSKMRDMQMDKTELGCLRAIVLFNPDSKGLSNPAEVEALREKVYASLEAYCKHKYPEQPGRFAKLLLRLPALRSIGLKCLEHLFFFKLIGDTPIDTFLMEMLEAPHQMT
NCGC Assay Protocol Summary Using a beta-lactamase reporter-gene under control of Retinoid X receptor--alpha (RXR-alpha) response element, a cell-based assay [GeneBLAzer (RXR-alpha -UAS-bla assay developed by Invitrogen] was used to measure RXR-alpha ligands signaling. GeneBLAzer RXR-alpha -UAS-bla HEK293T cells were used with assay medium containing 2% charcoal-stripped FBS. The assay was performed in clear bottom black Greiner 1536-well plates. Library compounds were measured for their ability to inhibit the reporter gene activity. Compounds were screened in a titration series in 1536-well format. The fluorescence intensity (405 nm excitation, 460/530 nm emission) was measured using an EnVision plate reader. Data was normalized relative to 9-cis-retinoic acid control (500 nM, 100%), and DMSO only wells (basal, 0%). Concentration-response titration points for each compound were fitted to the Hill equation yielding concentrations of half-maximal inhibition (IC50) and maximal response (efficacy) values. qHTS protocol for RXR-alpha beta-lactamase assay in antagonist mode [Step] [Parameter] [Value] [Description] 1. Reagent; 5 uL; 2500 cells/well 2. Incubation; 37 C for 4 hrs 3. Compounds; 23 nL; 0.59 nM to 92 uM 4. Controls (DMSO); 23 nL 5. Agonist (Stimulator); 1uL; 9-cis-retinoic acid at 500 nM and 100 nM final concentrations 6. Incubation; 37 C for 18 hrs 7. Detection reagent; 1 uL of CCF4-dye 8. Incubation; RT for 2 hrs 9. Detection; Fluorescence; Envision plate reader
Take `NCCNc1cccc2ccccc12`: the Potency was 44.7 µM (active) and the max response was -21.1% (inactive). Turning to `C/C=C/c1ccc(O)c(OC)c1`, the max response was 2.19% (inactive) and -7.41% (inactive). Consider `CC1(COc2ccc(CC3SC(=O)NC3=O)cc2)CCCCC1` (configuration not stated), for which the max response is -22.1% (inactive).

With `CCCCCCCCOc1ccc(C(=O)c2ccccc2)c(O)c1`, the max response is -18.6% (inactive). Turning to `O=C(O)c1ccc(S(=O)(=O)N(Cl)Cl)cc1`, the max response is 3.99% (inactive).

On to `CCCCCCCCCCCCCCCCO`, for which the max response is -12.7% (inactive). Turning to `CCCN(CCC)S(=O)(=O)c1ccc(C(=O)O)cc1`, the max response is 6.91% (inactive) and 7.89% (inactive). Take `COc1ccc(C(Cl)=C(c2ccc(OC)cc2)c2ccc(OC)cc2)cc1`: the max response is -16% (inactive). Same read-out and setting: in the case of `CCCCCCCCCCCCCC(=O)OC(C)C` it was 7.8% (inactive); in that of `NC(=O)c1ccccc1O`, 18.9% (inactive); in that of `CCOc1ccccc1C(N)=O`, 0.966% (inactive). Still for that read-out and setting: in the case of `CN(C)C(=O)Nc1ccc(Cl)c(Cl)c1` it was 4.3% (inactive).

As to `CCCCCCCC/C=C\CCCCCCCCN`, the max response is 8.18% (inactive).

As for `CCOc1ccc(NC(C)=O)cc1`, the max response is -12.1% (inactive) and 5.41% (inactive). Same read-out and setting: in the case of `CCCCOC(=O)CC(CC(=O)OCCCC)(OC(C)=O)C(=O)OCCCC` it was -5.69% (inactive). For the compound `C#C[C@]1(O)CC[C@H]2[C@@H]3CCC4=Cc5oncc5C[C@]4(C)[C@H]3CC[C@@]21C`, the max response is -13.1% (inactive). Still for that read-out and setting: in the case of `CCCCCCCCCCCCCCCC(=O)O` it was 0.179% (inactive). Same read-out and setting: in the case of `CCCCC(CC)COC(=O)c1ccc(N(C)C)cc1` (configuration not stated) it was -1.36% (inactive) and 6.53% (inactive); in that of `OC[C@H]1O[C@@H]2O[C@H]3[C@H](O)[C@@H](O)[C@@H](O[C@H]4[C@H](O)[C@@H](O)[C@@H](O[C@H]5[C@H](O)[C@@H](O)[C@@H](O[C@H]6[C@H](O)[C@@H](O)[C@@H](O[C@H]7[C@H](O)[C@@H](O)[C@@H](O[C@H]8[C@H](O)[C@@H](O)[C@@H](O[C@H]1[C@H](O)[C@H]2O)O[C@@H]8CO)O[C@@H]7CO)O[C@@H]6CO)O[C@@H]5CO)O[C@@H]4CO)O[C@@H]3CO`, 10.2% (inactive); in that of `COc1ccc(C(=O)c2ccccc2)c(O)c1`, -9.82% (inactive) and -18.3% (inactive). Take `CC1(C)OC[C@@H]2O[C@@]3(C(=O)O)OC(C)(C)O[C@H]3[C@@H]2O1`: the max response was 1.08% (inactive).
